In the library only some 3.5% were active in any assay of this set; here they are far more common.
MITF inh = inhibitors of human MITF; O75030; AlphaScreen MITF homodimerization, bead proximity signal; inhibition, % at 2.6 µM; actives 0.91% (n = 650,000); AID 1259374; in the data active = inhibition above about 50%;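 note: 0% = vehicle wells with protein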
GPR151 ag = activators of human GPR151. PathHunter beta-arrestin GPR151 cells, luminescence. AID 1508602. activation, % at 11.2 µM. actives 1% (n = 650,000); in the data active = activation above about 4.9%;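 note: 0% = median of compound wells and 100% = cells with positive control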
Target sequence (Q8TDV0 whole entry, looked up): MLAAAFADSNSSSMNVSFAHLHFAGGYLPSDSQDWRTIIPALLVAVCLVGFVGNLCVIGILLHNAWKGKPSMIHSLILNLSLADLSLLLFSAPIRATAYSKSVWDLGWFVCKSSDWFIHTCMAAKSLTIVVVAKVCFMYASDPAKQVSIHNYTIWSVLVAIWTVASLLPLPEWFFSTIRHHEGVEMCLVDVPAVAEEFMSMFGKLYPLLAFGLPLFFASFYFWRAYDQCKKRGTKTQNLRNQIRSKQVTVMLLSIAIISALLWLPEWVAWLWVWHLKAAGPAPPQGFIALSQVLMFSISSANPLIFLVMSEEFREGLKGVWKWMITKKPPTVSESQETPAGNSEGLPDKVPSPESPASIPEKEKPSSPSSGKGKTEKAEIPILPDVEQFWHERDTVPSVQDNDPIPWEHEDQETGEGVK
TEAD-YAP inh = TEAD-YAP interaction inhibition. HEK-TIYL cells, TEAD-Gal4/YAP UAS-luciferase luminescence. inhibition, % at 9.12 µM. actives 1.4% (n = 640,000); in the data active = inhibition above about 32%;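 note: 0% = median of test compound wells and 100% = reference inhibitor wells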
FBW7 act = activators of human E3 ligase FBW7; AlphaScreen FBW7–phospho-cyclin E peptide binding, activator screen; normalized activity (activation), % at 26.1 µM; actives 0.13% (n = 650,000); in the data active = normalized activity above about 1.9%;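 note: purified mutant Fbw7 with reduced substrate affinity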
The depositor's hits bear a star.

SMILES | MITF inh | GPR151 ag | TEAD-YAP inh | FBW7 act
Cc1ccc(CN2CCN(C(=O)c3ccccc3)CC2)cc1 | 46.9 | -0.1 | -1.9 | -0.1
Cc1ccc(N=C2SC(C(=O)Nc3ccc(Br)cc3)CC(=O)N2C)cc1Cl (configuration not stated) | 9.3 | 0.3 | 2.9 | 0.1
CCOC(=O)C1CCCN(Cc2cc(OC)c(OC)cc2OC)C1 (configuration not stated) | 37.8 | 3.6 | 8.0 | 0.1
N#C/C(=C\Nc1ccccc1C(=O)O)c1nc2ccccc2s1 | 14.6 | -0.9 | -0.9 | 0.1
O=C(CSc1nnc(-c2cccc([N+](=O)[O-])c2)n1-c1ccccc1)Nc1nccs1 | -8.0 | 0.2 | 44.4* | -0.1
Nc1ncnc(N2CCc3ccccc32)c1[N+](=O)[O-] | -2.8 | 1.9 | 36.2* | -0.1
CCN(CC)c1nc(NCc2nc3ccccc3[nH]2)nc(N2CCN(c3ccccn3)CC2)n1 | 13.1 | 0.9 | 33.5* | -0.1
CC(=O)N(C1=C(N(C)C)C(=O)c2ccccc2C1=O)c1ccc(F)c(F)c1 | 16.8 | -6.1 | 98.9* | 0.2
COCCCN1C(=O)c2[nH]nc(-c3ccccc3O)c2C1c1ccc(Cl)cc1 (configuration not stated) | 0.4 | 0.1 | 12.3 | -0.1
COc1cc2c(C(=O)N3CCN(c4ccc(F)cc4)CC3)cn(C)c(=O)c2cc1OC | 7.4 | -0.3 | -6.6 | 0.0
CC(=O)c1cccc(NC(=O)CCCc2nc3ccccc3s2)c1 | 1.7 | -1.4 | -24.1 | 0.8
COc1ccc(/C=C2\SC(=S)N(c3ccc(O)c(C(=O)O)c3)C2=O)cc1 | 0.3 | -0.5 | 5.8 | 0.0
COc1cc(Cl)cc(/C=N\NC(=O)C2COc3cc4ccccc4cc3O2)c1O (configuration not stated) | -10.3 | -0.9 | 52.7* | -0.3
Cc1nc(N2CCOCC2)c2c(C)c(C(=O)N3CCC(C#N)CC3)sc2n1 | -4.0 | -0.7 | 2.5 | -0.1
Cc1ccc(C2=NN(C(=O)c3ccncc3)C(c3ccccc3F)C2)cc1 (configuration not stated) | 5.0 | -0.1 | 47.3* | 0.0
Cc1ccc(S(=O)(=O)Cn2nnnc2CN2CCN(c3ccccc3)CC2)cc1 | -1.0 | 0.3 | 0.2 | -0.1
Nc1cc(C(=O)OCC(=O)Nc2ccc3ccccc3c2)ccc1Cl | 0.4 | -0.3 | -4.3 | -0.1
COc1cc(NS(=O)(=O)c2ccc(NC(C)=O)cc2)c(OC)cc1Cl | 6.0 | 0.0 | 52.4* | -0.1
CCOC(=O)N1CCN(S(=O)(=O)c2ccc(C(=O)Nc3ccc(F)cc3)cc2)CC1 | 4.1 | 0.3 | 41.0* | 0.0
O=C(NCc1cccc(C(F)(F)F)c1)c1cccc(Nc2ccc(N3CCOCC3)cc2)n1 | 16.3 | 3.9 | 62.3* | 0.2
O=C(N/N=C/c1ccccc1)C1COc2ccccc2O1 (configuration not stated) | -0.3 | 2.7 | 37.3* | -0.1
COc1ccc(-c2nc(-c3cccs3)no2)cc1 | -3.8 | -5.2 | 74.6* | -0.3
O=C(O)CCCN1C(=O)/C(=C\c2ccc(O)cc2)SC1=S | 3.1 | -6.6 | 66.5* | -0.2
Cc1ccc(-c2cc(C(=O)N/N=C/c3cccc(O)c3)[nH]n2)cc1 | -6.7 | 1.3 | 34.6* | -0.2
COc1ccccc1NC(=O)C1=C(C)Nc2nc(SC)nn2C1c1ccc(C)cc1 (configuration not stated) | 6.8 | 2.2 | 7.1 | 0.1
SMILES | MITF inh | GPR151 ag | TEAD-YAP inh | FBW7 act
CCN1C=C/C(=C/c2cccc[n+]2C)c2ccccc21 | -5.3 | -0.1 | 82.0* | -0.1
Cn1c(/C=C/c2cccc(Oc3ccccc3)c2)c([N+](=O)[O-])c(=O)n(C)c1=O | 4.5 | 1.4 | 45.0* | -0.1
CCOC(=O)C1=C(c2ccccc2)N=c2s/c(=C\c3ccc4c(c3)OCO4)c(=O)n2C1c1ccccc1OC (configuration not stated) | -0.6 | 0.6 | 0.9 | 0.0
Cc1oc(-c2ccccc2)nc1C(=O)OCC(N)=O | 4.7 | 1.4 | 1.5 | 0.0
COc1cc(/C=C2\SC(=S)N(Cc3ccco3)C2=O)ccc1OCC(=O)O | 3.1 | -0.9 | 8.4 | -0.2
COC(=O)c1c(NC(=O)c2ccc(C)cc2)sc2c1CCCCC2 | 6.0 | -1.0 | -0.6 | 0.4
CCOc1ccc(NC(=O)C2=C(C)NC(=O)NC2c2cccc(Cl)c2)cc1 (configuration not stated) | 13.1 | -0.9 | -2.7 | 0.1
COc1ccc(C(=O)NC(=S)N2CCOCC2)cc1Br | 7.8 | -1.7 | -1.3 | 0.8
O=C1C(Cl)=C(N2CCCCC2)C(=O)C(Cl)=C1/C=C/N1CCCCC1 | 86.2* | 1.0 | 4.1 | -0.5
CC1CCC(C(C)C)C(OC(=O)Cn2c[n+](CC(=O)OC3CC(C)CCC3C(C)C)c3ccccc32)C1 (configuration not stated) | 13.8 | 1.2 | 5.2 | -0.1
O=C1CCCN1CCCNc1ccnc(NCCCN2CCCC2=O)n1 | 7.0 | 2.1 | -5.7 | 0.0
Nc1ccc(Oc2ccc3c(c2)C(=O)N(Cc2cccnc2)C3=O)cc1 | 10.3 | 1.1 | 34.8* | -0.1
c1ccc(-n2cnc3c(NC4CC4)nc(Nc4ncccn4)nc32)cc1 | -7.4 | -0.3 | 23.3 | 0.1
CC(C)Cn1cc(Cl)c(=O)[nH]c1=O | 13.0 | 1.6 | 1.4 | -0.1
CCC(=O)Nc1ccc2c(c1)COC2=O | 11.9 | -0.3 | -8.4 | 0.2

Screens deposited in PubChem BioAssay by The Scripps Research Institute Molecular Screening Center.
